This passage reports Potency, activity change, negative = viability loss and activity change, negative = cell killing results from PubChem BioAssay (NCATS).

Several values for one entry are separate records, joined by “and”; a condition that tells them apart may be missing. Equal entries are not always repeated. Results filed as inconclusive are left out. A structure can be active in one record and inactive in another. Activity calls are given as the source filed them. Calls come from the whole dose curve; as a rule, active = well fitted curve in the direction sought with a large enough effect; inconclusive = small, poorly fitted or top-dose-only effect, or another doubt; inactive = no such curve, though single readings can be large; an effect the other way counts as inactive or inconclusive.

The nature of assay [1]: Primary qHTS for inhibitors of nuclear receptor binding SET domain protein 2 (NSD2) in an isogenic RCH-ACV NSD2 p.E1099K mutant (9B) (AID 1645876).
Assay [2] in a line: Primary qHTS for inhibitors of nuclear receptor binding SET domain protein 2 (NSD2) in an RCH-ACV wild type WT cells (2C) (AID 1645877). On the technique in general: In qHTS, concentration-response curves come from the screen itself.
% is set by controls: 0 for no effect and ±100 for the full control effect; potency is the fitted concentration of half-maximal effect.
Note: nearly all actives have a fitted effect of over 70% in size.

With `O=C1Nc2ccc(O)cc2O[C@H]1O[C@@H]1O[C@H](CO)[C@@H](O)[C@H](O)[C@H]1O`, the Potency entry in assay [1] and in assay [2] was “inactive” throughout.

As for `CCC(C)/C=C(C)/C=C/C1=CC2=C(Cl)C(=O)C(C)(OC(C)=O)C(=O)C2=CN1C1CCCCN(C(CCC(N)=O)C(=O)O)C1=O` (stereo not given), the Potency result in assay [1] and in assay [2] was “inactive” throughout.

In the case of `CC(C(=O)O)C1CCC2(C)C3C(=O)C=C4C(CCC(=O)C4(C)C)C3(C)CCC12C` (stereo not given), the Potency result in assay [1] and in assay [2] was “inactive” each time.

For `CC1CCC2C(C(=O)O)=CC3C(O)C(C)(C)CC123` (stereo not given), the Potency entry in assay [1] and in assay [2] was “inactive” in each case.

For the compound `COc1cc([C@@H]2Oc3c(OC)cc(CCCO)cc3[C@@H]2CO[C@@H]2O[C@H](CO)[C@@H](O)[C@H](O)[C@H]2O)ccc1O`, the Potency result in assay [1] and in assay [2] was “inactive” in each case.

On to `CC1(C)CC[C@]2(C(=O)O)CC[C@]3(C)C(=CCC4[C@@]5(C)C[C@@H](O)[C@H](O)C(C)(C)C5CC[C@]43C)[C@@H]2[C@@H]1O` (stereo not given in full), for which the Potency result in assay [1] and in assay [2] was “inactive” in each case.

On to `CC(=O)O[C@H]1CC[C@@]2(CI)C(=CC[C@@H]3[C@@H]2CC[C@]2(C)[C@@H]([C@H](C)CCCC(C)C)CC[C@@H]32)C1`, for which the activity change, negative = viability loss in assay [1] was -4.5% [at 9.23 µM] (inactive). Besides, in assay [2], the activity change, negative = cell killing was -14% [at 9.23 µM] (inactive).

In the case of `C[C@@H]1C[C@H](O[C@@H]2O[C@H](CO[C@@H]3OC[C@](O)(CO)[C@H]3O)[C@@H](O)[C@H](O)[C@H]2O)CC(C)(C)[C@H]1/C=C/[C@@H](C)O`, the Potency result in assay [1] and in assay [2] was “inactive” throughout.

As to `CC(=O)O[C@@H]1[C@@H](OC(=O)/C=C/c2ccccc2)[C@H](C)O[C@@H](O[C@H]2[C@@H]3C=CO[C@@H](O[C@@H]4O[C@H](CO)[C@@H](O)[C@H](O)[C@H]4O)[C@@H]3[C@@]3(CO)O[C@@H]23)[C@@H]1OC(C)=O`, the Potency result in assay [1] and in assay [2] was “inactive” in each case.

In the case of `CC(=O)O[C@H]1[C@H](C)[C@@H](O)[C@H]2[C@@H]1C=C(C(=O)O)[C@H]1C[C@@H]3[C@H]([C@H]21)[C@H]1C(=O)O[C@@H]2CC[C@@]3(C)O[C@]1(O)[C@@H]2C`, the Potency result in assay [1] and in assay [2] was “inactive” throughout.

For `NC1CCC(N[C@@H]2C[C@H]2c2ccccc2)CC1` (stereo not given in full), the Potency entry in assay [1] was “inactive”. Moreover, the Potency entry in assay [2] was “inactive and 26.3 µM (active)”.

Regarding `CC(c1c[nH]c2ccccc12)C(O)C(=O)O` (stereo not given), the Potency entry in assay [1] and in assay [2] was “inactive” in each case.

On to `C/C=C1/[C@H](O[C@@H]2O[C@H](CO)[C@@H](O)[C@H](O)[C@H]2O)OC=C(C(=O)OC)[C@H]1CC(=O)O[C@@H]1O[C@H](CO)[C@@H](O)[C@H](O)[C@H]1O`, for which the Potency entry in assay [1] and in assay [2] was “inactive” each time.

Regarding `CC(C)=CCc1ccc(Oc2c(O)cc(C)cc2CO)c(C(=O)O)c1O`, the Potency entry in assay [1] and in assay [2] was “inactive” throughout.

For the compound `COC1CC(=O)CCC(C)OC(=O)CC1O` (stereo not given), the Potency entry in assay [1] and in assay [2] was “inactive” throughout.

As to `CC(=O)OC1C(O)CC(O[C@@H]2O[C@H](CO)[C@@H](O)[C@H](O)[C@H]2O)C2CCC3C(=O)OC(c4ccoc4)CC3(C)C21` (stereo not given in full), the Potency result in assay [1] and in assay [2] was “inactive” in each case.

In the case of `COC(=O)[C@]12C(=O)C(C)=C(O)[C@@]1(C)C(C)=CC1[C@@]34CC[C@@H](OC(C)=O)C(C)(C)C3[C@H](C[C@]12C)OC4=O` (stereo not given in full), the Potency entry in assay [1] and in assay [2] was “inactive” each time.

For `C[C@H]1CC[C@@]2(OC1)O[C@H]1CC3C4CC=C5C[C@H](O)C[C@@H](O[C@@H]6O[C@@H](C)[C@H](O)[C@@H](O)[C@H]6O[C@@H]6O[C@@H](C)[C@H](O)[C@@H](O)[C@H]6O)[C@]5(C)C4CC[C@]3(C)[C@H]1[C@@H]2C` (stereo not given in full), the Potency entry in assay [1] and in assay [2] was “inactive” in each case.

Regarding `CC1CC(O)C2(C)C(C(=O)O)=CCCC2C1(C)CCc1ccoc1` (stereo not given), the Potency entry in assay [1] and in assay [2] was “inactive” throughout.

Turning to `Cn1c(=O)c2nc(/C=C/c3cccc(Cl)c3)n(C)c2n(C)c1=O`, the Potency entry in assay [1] and in assay [2] was “inactive” in each case.

As for `CN(NC(=O)CC(=O)NN(C)C(=S)c1ccccc1)C(=S)c1ccccc1`, the Potency in assay [1] is 40.9 nM (active) and 8.3 nM (active); in assay [2] it was 40.9 nM (active) and 9.3 nM (active).

As to `C[C@@H]1C(=O)O[C@H]2CC34[C@H]5C[C@@H](C(C)(C)C)C36[C@@H](OC(=O)[C@@H]6O)OC4(C(=O)O5)[C@]21O` (stereo not given in full), the Potency result in assay [1] and in assay [2] was “inactive” throughout.

Regarding `CC(=O)OCC1=C[C@H](O)[C@@H]2C(C(=O)O)=CO[C@@H](O[C@@H]3O[C@H](CO)[C@@H](O)[C@H](O)[C@H]3O)[C@H]12`, the Potency entry in assay [1] and in assay [2] was “inactive” in each case.

For `C[C@@H]1CC[C@]2(C(=O)O)CC[C@]3(C)C(=CCC4[C@]5(C)C(CC[C@]43C)C(C)(C)[C@@H](O)[C@H](O)[C@@H]5O)C2[C@]1(C)O` (stereo not given in full), the Potency result in assay [1] and in assay [2] was “inactive” throughout.

With `COc1ccccc1CC(C(=O)O)N(C)C(=O)c1ccccc1` (stereo not given), the Potency result in assay [1] and in assay [2] was “inactive” throughout.
